ELG1 genotoxic – qHTS screen for small molecules that induce genotoxicity in human embryonic kidney (HEK293T) cells expressing luciferase-tagged ELG1. HEK293T ELG1-luciferase reporter, luminescence, 16 h. Potency, µM (titrated, usually from 46 µM), for the others: at the highest dose activity change, positive = activation, usual class: activators. hit rate 1.3% among 330,000; note: % of control where 0% means no effect; nearly all actives have a fitted effect of over 60% in size
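DMSO vehicle served as control against compound-treated ELG1-luciferase HEK293T cells; exposure lasted 16 hr at 37 °C and 5% CO2, followed by ONE-Glo luminescence detection after 30 min.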
Luc counter – Counterscreen for Luciferase (Kinase-Glo TM) Inhibition. Potency, µM (top dose mostly 38.3 µM), without a hit: top-dose activity change, negative = inhibition, most hits filed as inhibitors. Luciferin 4-monooxygenase (Photuris pensylvanica), Q27757. Kinase-Glo luciferase, ATP luminescence, 8 min. hit rate 0.28% among 200,000. AID 1379, 2008; note: % is set by controls: 0 for no effect and ±100 for the full control effect; nearly all actives have a fitted effect of over 60% in size
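Kinase-Glo luciferase light output from ATP and luciferin was measured with 10 uM ATP, within the enzyme's linear range. Buffer: 50 mM imidazole pH 7.2, 50 mM KCl, 7 mM MgCl2, 0.01% Tween 20, 0.05% BSA; luminescence read after 8 min at ambient temperature.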
FLuc modulator – qHTS profiling assay for firefly luciferase inhibitor/activator using purifed enzyme and Km concentrations of substrates (counterscreen for miR-21 project); purified FLuc, Km substrates, luminescence inhibition; Potency, µM (series often up to 57.5 µM), for inactives: top-dose activity change, negative = inhibition, actives largely listed as inhibitors; hit rate 6.9% among 360,000; AID 588342, 2011;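 note: plate controls were vehicle for no effect and reference inhibitor for full effect; nearly all actives have a fitted effect of over 55% in size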
Target sequence (P08659 whole entry, looked up): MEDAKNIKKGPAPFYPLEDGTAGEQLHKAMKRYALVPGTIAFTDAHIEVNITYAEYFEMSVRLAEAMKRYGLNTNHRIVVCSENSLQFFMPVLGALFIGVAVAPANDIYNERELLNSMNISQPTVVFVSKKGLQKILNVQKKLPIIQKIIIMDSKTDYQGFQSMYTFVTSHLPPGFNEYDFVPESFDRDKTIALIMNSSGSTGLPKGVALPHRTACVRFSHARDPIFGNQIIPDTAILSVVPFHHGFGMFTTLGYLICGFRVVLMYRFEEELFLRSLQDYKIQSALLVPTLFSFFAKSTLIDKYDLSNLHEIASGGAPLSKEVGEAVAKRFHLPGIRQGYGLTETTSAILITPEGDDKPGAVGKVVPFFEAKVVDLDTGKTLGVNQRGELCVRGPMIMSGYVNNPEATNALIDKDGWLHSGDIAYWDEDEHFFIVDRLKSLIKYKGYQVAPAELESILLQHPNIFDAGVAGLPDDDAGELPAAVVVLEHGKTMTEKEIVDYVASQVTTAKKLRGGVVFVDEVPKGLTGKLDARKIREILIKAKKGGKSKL
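Purified P. pyralis luciferase (10nM final) with 10uM D-luciferin and 10uM ATP (Km levels) in 50mM Tris acetate pH 7.5, 10mM Mg acetate, 0.01% Tween-20, 0.05% BSA; qHTS 6-point titration, ~60 µM downward; luminescence read.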
SMN2 splice enh – qHTS Assay for Enhancers of SMN2 Splice Variant Expression; HEK293 SMN2-luciferase splicing reporter, luminescence, 30-36 h; Potency, µM (highest dose often 46.1 µM), for the others: at the top dose activity change, positive = activation, most hits filed as activators; hit rate 2.8% among 210,000; AID 1458, 2008; note: % of control where 0% means no effect; nearly all actives have a fitted effect of over 55% in size
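HEK293 cells carry an SMN2 […]–luciferase reporter in which exon 7 inclusion puts luciferase in frame. Cells were plated 10-12 h before compound addition, then incubated 30-36 h at 37C. ONE-Glo luminescence was read; sodium butyrate at 4.5 mM final served as control.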
NPC1 prom act – qHTS Assay for NPC1 Promoter Activators; hit rate 2.4% among 320,000; AID 485313, 2010; Potency, µM (highest dose often 9.22 µM), for the others: at the top dose activation, most hits filed as activators; Huh7 NPC1 promoter luciferase reporter, 24 h; note: % of control where 0% means no effect; nearly all actives have a fitted effect of over 60% in size
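NPC1 promoter–luciferase Huh7 cells; 24 h compound; luminescence.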
Rab9 prom act – qHTS Assay for Rab9 Promoter Activators. Huh7 Rab9 promoter-luciferase reporter, luminescence, 24 h. Potency, µM (doses to about 9.22 µM), without a hit: top-dose activation, negative = inhibition, hits mostly activators. hit rate 2.8% among 320,000; note: % of control where 0% means no effect; nearly all actives have a fitted effect of over 60% in size
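Steps: seed 1500 Huh7 Rab9-luc cells per well, rest 2 h at 37 °C; add compound in DMSO; incubate 24 h; add luciferase reagent, 10 min ambient; read luminescence.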
Numbers without * were called inactive; ? = inconclusive; · = not tested or not shown; ! = not confirmed by another sample; [ ] = dose if it differs, or a comment. A selection: hits, their analogues and other compounds. The true share with any hit is near 7.5%. Calls come from the whole dose curve; as a rule, active = well fitted curve in the direction sought with a large enough effect; inconclusive = small, poorly fitted or top-dose-only effect, or another doubt; inactive = no such curve, though single readings can be large; an effect the other way counts as inactive or inconclusive. Potency is the fitted concentration of half-maximal effect.

SMILES	ELG1 genotoxic	Luc counter	FLuc modulator	SMN2 splice enh	NPC1 prom act	Rab9 prom act
Cc1cccc2c1OCC/C2=N\NC(=O)COc1ccccc1Cl	?	-13%	3.8µM*	22%	2.2µM*	3.2µM*
O=C(NC(=S)Nc1ccc(CN2CCCCC2)cc1)c1ccco1	3%	0%	-16%	-4%	5%	-1%
O=C(Nc1cccc(-c2nnco2)c1)c1cccs1	-1%	·	-27%	·	3%	0%
COc1ccc(OCc2cc(C(=O)NC(C)c3csc(C)n3)no2)c(Cl)c1 (centres undefined)	7%[9.26 µM]	·	13µM*	·	?	4.5µM*
COc1ccccc1CNC(=O)C(=O)c1cn(CC(=O)N2CCOCC2)c2ccccc12	4%	·	?	·	-1%	12%
CC(C)NC(=O)C1CCCN(S(=O)(=O)c2ccc3c(ccn3C)c2)C1 (centres undefined)	·	·	-2%	·	·	·
CC(C)Oc1cccc(C(=O)NC2=NCCS2)c1	-17%	1%	19µM*	5µM*	3.2µM*	4µM*
COc1ccc(S(=O)(=O)NCC2CCCN(C(=O)CCSC)C2)cc1 (centres undefined)	-3%	·	-1%	·	0%	2%
CC(C)(C)C(=O)Nc1ccc(-c2nc3ccccc3c(=O)o2)cc1	6%	-22%	0.11µM*	·	15%	21%
O=C(COC(=O)c1ccco1)c1ccccc1	?	·	6µM*	·	-7%	0%
COc1ccc(C(=O)NCC(c2cccnc2)N2CCc3ccccc3C2)cc1OC (centres undefined)	·	·	0.67µM*	·	·	·
COc1ccc(CCNc2nc(-c3cccnc3)cs2)cc1OC	-10%	-1%	12µM*	-33%	2%	3%
O=c1c2cnn(-c3ccc(Cl)cc3)c2ncn1Cc1ccc(Cl)cc1Cl	·	·	-6%	-1%	·	·
COc1cccc(C(=O)Nc2ccc(C(=O)O)cc2)c1	1%	·	?	·	6%	0%
CCC(C(=O)NCCc1ccccc1)n1nc(C)c2sc3ccccc3c2c1=O (centres undefined)	·	·	19µM*	·	·	·
CCOc1ccc2nc(NC(=O)CN3C(=O)C4CCCCC4C3=O)sc2c1 (centres undefined)	6%	·	6µM*	·	22%	21%
COc1cccc(C(=O)NCCOc2cc(C)cc(C)c2)c1	2%	1%	?	-1%	1%	-4%
Nc1sc(-c2ccccc2)cc1C(=O)N/N=C/c1ccc(Cl)cc1	1%	·	6µM*	·	0%	-1%
C=CCN1C(=O)S/C(=C\c2ccc3c(c2)n(C)c(=O)n3C)C1=O	?	-3%	-13%	?	9%	21%
O=C(O)/C=C/c1ccc(S(=O)(=O)N2CCN(CCN3C(=O)C4C5C=CC(C5)C4C3=O)CC2)cc1 (centres undefined)	1%	·	1%	·	0%	-1%
Cc1cccnc1NC(=O)c1ccc2c(c1)NC(=O)C(C)S2 (centres undefined)	?	·	17µM*	·	9%	2%
CC(C)(C)OC(=O)CN1C(=O)S/C(=C\c2ccc(-c3cccc(C(=O)O)c3)o2)C1=O	?	·	15µM*	·	?	3.2µM*
CCC(=O)Nc1ccc2c(c1)C(=O)N(C)C2=O	-7%	1%	1%	2%	-3%	18%
COc1ccc2cnn(CCOc3ccccc3)c(=O)c2c1OC	?	-9%	4.8µM*	11µM*	0.79µM*	0.56µM*
O=C(OCC(=O)N1CCC(Cc2ccccc2)CC1)c1ccccc1F	3%	·	4.3µM*	·	1%	2%
SMILES	ELG1 genotoxic	Luc counter	FLuc modulator	SMN2 splice enh	NPC1 prom act	Rab9 prom act
CCc1ccc(-n2c(=O)c3c4c(sc3n(CC(=O)NCCCOC)c2=O)CCC4)cc1	·	·	-10%	-2%	·	·
COc1cccc(/C=N/NC(=O)c2ccoc2C)c1O	21µM*	·	8.5µM*	·	8%	-1%
O=[N+]([O-])c1ccccc1OCCOc1ccccc1[N+](=O)[O-]	11%	·	-8%	·	3.5µM*	2µM*
COc1ccc(-c2cc(=O)c3cc(OC)ccc3o2)cc1	?	-6%	0.21µM*	0.89µM*!	0.5µM*	0.25µM*
C/C(=N\NC(=O)c1ccc2ccccc2c1)c1cccs1	2.1µM*	·	4.3µM*	·	1.1µM*	1µM*
Cc1c(F)cccc1NS(=O)(=O)c1ccc2c(c1)c(=O)n(C)c(=O)n2C	-4%	2%	-9%	-17%	-2%	-2%
CC(C)(C)c1ccc(-c2nnc(SCC(=O)c3ccc4c(c3)OCCO4)o2)cc1	-3%	-2%	24µM*	-40%	-2%	-17%
CCc1ccc(CNC(=O)c2ccc(OC3CCN(C(C)=O)CC3)c(OC)c2)nc1	-1%	·	0%	·	-3%	-2%
Cc1ccc(Cl)cc1N1CCN(CCNC(=O)Nc2ccc(Cl)cc2)CC1	·	·	-17%	-7%	·	·
CCCSc1nc2sc3c(c2c(=O)n1Cc1ccccc1)CC(C)(CC)OC3 (centres undefined)	·	·	1%	-25%	·	·
O=C(O)c1ccc(CN2C(=O)c3ccc(C(=O)O)cc3C2=O)cc1	1%	·	1%	·	1%	-2%
Cn1c(CNc2ccc(O)cc2)nc2ccccc21	?	·	13µM*	·	?	?
O=C1C2CC=CCC2C(=O)N1Cc1ccccc1 (centres undefined)	0%	5%	3%	-18%	-4%	0%
COc1ccc(/C(C)=N\NC(=O)c2ccc3c(c2)OCO3)cc1OC	3%	-4%	?	-8%	1%	2%
O=C(Nc1ccc(N2CCN(C(=O)c3ccccc3)CC2)cc1)c1ccc(Br)o1	-25%	0%	1%	-14%	8%	0%
CC1CCN(C(=O)CSc2ccc(-c3ccc4c(c3)OCCO4)nn2)CC1	-1%	·	11µM*	·	2%	14%
OCCOc1ccc(CN2CCN(CCCc3ccccc3)C(CCO)C2)cc1 (centres undefined)	-6%	·	-5%	·	-1%	6%
COc1ccccc1CNC(=O)CCc1c(C)nc2cc(-c3ccc(Cl)cc3)nn2c1C	·	·	6%	16%	·	·
COCCCNc1oc(/C=C/c2ccccc2)nc1C#N	2.9µM*	·	3.4µM*	·	3.5µM*	1.1µM*
CC1(C)CC(=O)C=C(c2ccc(-c3ccccc3)cc2)C1	?	·	?	·	2.8µM*	?
COc1ccc(C(=O)C(C)OC(=O)CCN2C(=O)C3CC=CCC3C2=O)cc1 (centres undefined)	-4%	·	-3%	·	1%	11%
COc1cccc(C(=O)C2CN(c3ccccc3)CC2c2ccc(Cl)cc2)c1 (centres undefined)	-8%	-1%	19µM*	-26%	1%	-6%
COC(=O)CNC(c1ccccc1)c1cc(Br)ccc1NC(=O)c1cc(OC)c(OC)c(OC)c1 (centres undefined)	·	·	-2%	26%	·	·
Cc1ccn2c(=O)nc(SCC(=O)Nc3ccc4c(c3)OCCO4)nc2c1	3%	·	3%	·	-1%	-1%

Screening results: PubChem BioAssay, National Center for Advancing Translational Sciences (NCATS)
